# Laboratory results: PubChem BioAssay
# The source made the active and inactive calls.
# Legend:
# [1] = binders of probe aFSTL3 on microarray, primary screen, stem cell growth factor project, biochemical, small-molecule microarray, fluorescence 635/667 (AID 1064); details: higher = more signal;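 note: measures binding of the biotinylated anti-FSTL3 antibody to printed compounds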
# [2] = binders from COS7 lysate, DM2A8 probe, primary screen, torsin A project, cell lysate, small-molecule microarray, fluorescence 635/667 (AID 1065); details: higher = more signal, COS7 lysate expressing mutant human TOR1A
# [3] = binders of probe aFGF2 on microarray, primary screen, stem cell growth factor project, biochemical, small-molecule microarray, fluorescence 635/667 (AID 1067); details: higher = more signal;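 note: measures binding of biotinylated aFGF2 protein to printed compounds on slides; z-score merges feature fluorescence and signal-to-noise across triplicate slides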
# [4] = binders of probe aFGF10 on microarray, primary screen, stem cell growth factor project, biochemical, small-molecule microarray, fluorescence 635/667 (AID 1071); details: higher = more signal;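 note: score merges 667 nm spot intensity and signal to noise from triplicate slides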
# [5] = biological target: Neurogenic locus notch homolog protein 2 (Homo sapiens) (UniProt Q04721); assay: Notch2 binders on small-molecule microarrays, primary screen, biochemical, small-molecule microarray, 635 nm fluorescence, stem cell growth factors (AID 1073); details: Notch2 binding, higher = more signal
# [6] = biological target: Pro-neuregulin-1, membrane-bound isoform (Homo sapiens) (UniProt Q02297); assay: NRG1 binders on small-molecule microarrays, primary screen, psychiatric disease protein project, biochemical, small-molecule microarray, fluorescence 635/667 (AID 1075); details: NRG1 binding, 635 nm fluorescence, higher = more signal;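 note: score combines 667 nm spot fluorescence with signal to noise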
# Chain of Pro-neuregulin-1, membrane-bound isoform (Homo sapiens) (Q02297 whole entry, looked up, the tested form may be a part, canonical isoform): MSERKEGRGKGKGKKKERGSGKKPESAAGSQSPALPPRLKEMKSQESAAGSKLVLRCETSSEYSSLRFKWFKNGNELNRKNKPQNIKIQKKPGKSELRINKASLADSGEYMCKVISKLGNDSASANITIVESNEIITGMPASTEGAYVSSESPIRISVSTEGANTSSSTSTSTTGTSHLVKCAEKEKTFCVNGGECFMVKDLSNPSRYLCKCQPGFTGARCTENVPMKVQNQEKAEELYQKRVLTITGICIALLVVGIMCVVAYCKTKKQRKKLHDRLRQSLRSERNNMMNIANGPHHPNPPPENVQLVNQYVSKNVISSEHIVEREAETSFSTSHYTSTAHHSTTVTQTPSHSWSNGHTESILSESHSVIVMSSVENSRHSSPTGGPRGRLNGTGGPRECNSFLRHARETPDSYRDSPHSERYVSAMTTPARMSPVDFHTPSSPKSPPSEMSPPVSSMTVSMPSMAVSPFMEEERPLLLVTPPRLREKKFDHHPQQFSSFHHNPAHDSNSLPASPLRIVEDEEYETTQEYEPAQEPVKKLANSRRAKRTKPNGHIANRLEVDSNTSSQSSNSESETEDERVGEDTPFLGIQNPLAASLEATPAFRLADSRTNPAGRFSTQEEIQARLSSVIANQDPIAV
# [7] = system: Neuregulin-1 EGF-like domain; assay: binders of neuregulin-1 EGF-like domain, primary screen, biochemical, small-molecule microarray, 635 nm fluorescence (AID 1081); details: small-molecule microarray binding, higher = more signal;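 note: binding of the protein to compounds printed on small-molecule microarray slides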
# [8] = FRG1 promoter luciferase signal modulators, primary screen, FRG1 inhibition for FSHD, cell-based, C2C12 myotubes, firefly/Renilla luciferase, luminescence (AID 1084); details: higher = more signal, called active from +8 up or from −8 down
# [9] = binders of probe aFST on microarray, primary screen, stem cell growth factor project, biochemical, small-molecule microarray, fluorescence 635/667 (AID 1086); details: higher = more signal;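 note: score merges 667 nm fluorescence with signal-to-noise of each printed compound spot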
# [10] = binders of probe aHhip on microarray, primary screen, stem cell growth factor project, biochemical, small-molecule microarray, fluorescence 635/667 (AID 1087); details: higher = more signal;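 note: score merges spot fluorescence at 667nm with spot signal to noise ratio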
# [11] = system: PRMT1 (protein arginine N-methyltransferase 1); assay: PRMT1 binders on small-molecule microarrays, primary screen, biochemical, small-molecule microarray, 635 nm fluorescence (AID 1088); details: small-molecule microarray binding, higher = more signal;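 note: binding of Prmt1 protein to compounds spotted on small-molecule microarray slides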
# [12] = yeast growth modulation, basal conditions, primary screen, YJM789 clinical isolate, OD600, 24 h (AID 1089);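 note: growth of clinical yeast isolate S. cerevisiae YJM 789 seeded 1000 cells per well; test concentration not given here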; details: S. cerevisiae YJM789 growth, higher = more signal, called active from +8 up or from −8 down
# [13] = fission yeast growth modulation, primary screen, strain 972, OD600, 24 h, no modulator (AID 1090);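 note: basal condition with compound alone and no growth modifier present; test concentration not given here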; details: S. pombe 972 growth, higher = more signal, called active from +8 up or from −8 down
# [14] = S. cerevisiae growth modulation with rapamycin, primary screen, strain BY4716, OD600, 96 h (AID 1091); details: higher = more signal, called active from +8 up or from −8 down; note: test concentration not given here
# [15] = biological target: Torsin-1A-interacting protein 2 (Homo sapiens) (UniProt Q8NFQ8); assay: LULL1 binders on small-molecule microarray, primary screen, cell lysate, human LULL1 lysate, 635/667 nm fluorescence (AID 1092); details: hLULL1 lysate binding, 635 nm fluorescence, higher = more signal;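 note: probe is lysate of COS7 cells overexpressing human LULL1; score merges per-feature 667 nm fluorescence with signal-to-noise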
# Chain of Torsin-1A-interacting protein 2 (Homo sapiens) (Q8NFQ8 whole entry, looked up): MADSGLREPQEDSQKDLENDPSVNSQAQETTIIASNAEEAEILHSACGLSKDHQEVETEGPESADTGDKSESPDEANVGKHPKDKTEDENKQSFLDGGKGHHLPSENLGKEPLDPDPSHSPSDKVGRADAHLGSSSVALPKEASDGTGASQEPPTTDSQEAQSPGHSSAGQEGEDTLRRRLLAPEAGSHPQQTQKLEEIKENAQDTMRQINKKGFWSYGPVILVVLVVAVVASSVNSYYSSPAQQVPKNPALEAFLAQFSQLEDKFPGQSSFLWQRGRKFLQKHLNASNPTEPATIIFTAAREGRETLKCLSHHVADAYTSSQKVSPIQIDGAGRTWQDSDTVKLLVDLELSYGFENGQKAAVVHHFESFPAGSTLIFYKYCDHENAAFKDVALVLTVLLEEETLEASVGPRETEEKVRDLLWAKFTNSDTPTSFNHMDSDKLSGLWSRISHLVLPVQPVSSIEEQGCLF
# [16] = E. coli growth modulation, two-sided OD650, primary screen, E. coli filamentation project, strain DRC41, 24 h (AID 1093); details: OD650, 24 h, higher = more signal, called active from +8 up or from −8 down;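 note: MC1000 strain lacking acrAB efflux and sulA so SOS filamentation is blocked; test concentration not given here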
# [17] = small-molecule microarray binders of probe aLefty2, primary screen, biochemical, biotinylated probe, 635/667 nm fluorescence (AID 1094); details: higher = more signal;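 note: score merges spot fluorescence near 667 nm with spot signal-to-noise ratio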
# [18] = system: Noggin (protein binding on small-molecule microarray); assay: Noggin binders on small-molecule microarray, primary screen, biochemical, 635/667 nm fluorescence (AID 1095); details: 635 nm fluorescence, higher = more signal;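 note: score merges 667 nm feature fluorescence with signal to noise over triplicate slides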
# [19] = biological target: Neurogenic locus notch homolog protein 3 (Homo sapiens) (UniProt Q9UM47); assay: NOTCH3 binders on small-molecule microarray, primary screen, biochemical, 635/667 nm fluorescence (AID 1096); details: NOTCH3 binding, 635 nm fluorescence, higher = more signal
# Chain of Neurogenic locus notch homolog protein 3 (Homo sapiens) (Q9UM47 whole entry, looked up): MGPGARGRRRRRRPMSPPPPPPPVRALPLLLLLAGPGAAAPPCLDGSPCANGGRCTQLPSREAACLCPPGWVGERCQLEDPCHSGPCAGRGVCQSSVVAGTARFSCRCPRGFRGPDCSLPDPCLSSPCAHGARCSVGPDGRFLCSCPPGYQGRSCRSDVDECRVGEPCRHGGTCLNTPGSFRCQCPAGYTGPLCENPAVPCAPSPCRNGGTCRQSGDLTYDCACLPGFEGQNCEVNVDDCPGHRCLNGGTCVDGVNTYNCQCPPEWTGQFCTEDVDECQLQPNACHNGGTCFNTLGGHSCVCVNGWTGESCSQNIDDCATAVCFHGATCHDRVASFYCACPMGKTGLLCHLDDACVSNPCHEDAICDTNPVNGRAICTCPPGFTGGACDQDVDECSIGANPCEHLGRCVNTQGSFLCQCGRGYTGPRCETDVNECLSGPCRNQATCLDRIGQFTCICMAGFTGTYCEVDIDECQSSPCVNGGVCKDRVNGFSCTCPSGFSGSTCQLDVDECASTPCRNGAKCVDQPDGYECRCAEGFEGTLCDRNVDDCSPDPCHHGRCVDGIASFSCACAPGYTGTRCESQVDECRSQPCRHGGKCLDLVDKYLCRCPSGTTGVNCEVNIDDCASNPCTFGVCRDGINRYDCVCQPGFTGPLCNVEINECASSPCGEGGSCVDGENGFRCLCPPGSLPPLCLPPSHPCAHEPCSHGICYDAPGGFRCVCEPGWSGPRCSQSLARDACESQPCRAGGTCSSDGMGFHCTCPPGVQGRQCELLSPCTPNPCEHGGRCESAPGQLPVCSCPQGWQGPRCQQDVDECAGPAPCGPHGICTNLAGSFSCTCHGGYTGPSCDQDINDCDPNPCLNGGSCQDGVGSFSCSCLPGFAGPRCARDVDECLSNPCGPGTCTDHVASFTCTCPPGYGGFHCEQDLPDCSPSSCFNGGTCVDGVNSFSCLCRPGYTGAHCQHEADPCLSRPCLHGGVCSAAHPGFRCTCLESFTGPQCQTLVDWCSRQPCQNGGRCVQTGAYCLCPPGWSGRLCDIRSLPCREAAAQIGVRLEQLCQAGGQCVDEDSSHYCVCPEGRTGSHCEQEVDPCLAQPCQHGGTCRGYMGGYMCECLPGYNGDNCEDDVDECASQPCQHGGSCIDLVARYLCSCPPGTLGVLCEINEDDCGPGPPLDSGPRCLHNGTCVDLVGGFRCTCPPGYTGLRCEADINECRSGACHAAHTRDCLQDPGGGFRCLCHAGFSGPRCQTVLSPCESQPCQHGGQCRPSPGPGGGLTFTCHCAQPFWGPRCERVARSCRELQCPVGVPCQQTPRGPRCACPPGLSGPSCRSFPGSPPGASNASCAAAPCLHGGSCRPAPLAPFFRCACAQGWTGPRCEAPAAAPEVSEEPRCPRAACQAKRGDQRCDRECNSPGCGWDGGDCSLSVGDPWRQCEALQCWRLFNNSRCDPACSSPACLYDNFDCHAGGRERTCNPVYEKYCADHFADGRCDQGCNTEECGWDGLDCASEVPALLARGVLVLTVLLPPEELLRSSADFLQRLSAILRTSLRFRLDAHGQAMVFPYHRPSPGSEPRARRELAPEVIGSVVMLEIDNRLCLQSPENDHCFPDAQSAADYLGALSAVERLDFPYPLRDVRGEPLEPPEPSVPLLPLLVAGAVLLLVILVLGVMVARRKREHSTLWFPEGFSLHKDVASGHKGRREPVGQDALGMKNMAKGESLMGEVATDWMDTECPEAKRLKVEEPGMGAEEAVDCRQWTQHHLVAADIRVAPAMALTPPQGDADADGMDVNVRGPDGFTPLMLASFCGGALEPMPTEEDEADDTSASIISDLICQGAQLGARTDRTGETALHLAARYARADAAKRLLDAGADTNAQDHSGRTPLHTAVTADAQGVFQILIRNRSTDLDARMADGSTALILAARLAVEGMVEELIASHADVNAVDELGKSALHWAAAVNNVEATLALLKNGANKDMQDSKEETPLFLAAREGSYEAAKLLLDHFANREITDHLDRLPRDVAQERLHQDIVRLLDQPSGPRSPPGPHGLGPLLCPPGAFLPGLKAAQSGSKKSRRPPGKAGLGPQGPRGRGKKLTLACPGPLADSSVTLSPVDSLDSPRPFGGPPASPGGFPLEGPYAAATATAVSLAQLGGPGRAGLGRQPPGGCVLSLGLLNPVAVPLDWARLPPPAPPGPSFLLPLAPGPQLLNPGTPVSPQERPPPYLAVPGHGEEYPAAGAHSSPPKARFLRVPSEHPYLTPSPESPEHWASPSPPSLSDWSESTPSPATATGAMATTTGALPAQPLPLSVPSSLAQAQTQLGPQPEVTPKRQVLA
# [20] = small-molecule microarray binders of probe aEGFR, primary screen, biochemical, biotinylated probe, 635/667 nm fluorescence (AID 1097); details: higher = more signal;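 note: probe is a biotinylated anti-EGFR antibody binding compounds printed on slides; score combines fluorescence near 667 nm and signal to noise of each spot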
Structure (SMILES),composite z-score [1],composite z-score [2],composite z-score [3],composite z-score [4],composite z-score [5],composite z-score [6],composite z-score [7],z-score [8],composite z-score [9],composite z-score [10],composite z-score [11],z-score [12],z-score [13],z-score [14],composite z-score [15],z-score [16],composite z-score [17],composite z-score [18],composite z-score [19],composite z-score [20]
C[C@]1(C(=O)NC2CC2)c2ccccc2C(=O)N(Cc2cc(F)cc(C(F)(F)F)c2)[C@H]1c1ccc(CO)cc1,-0.364,-0.035,-0.116,-0.636,-1.13,1.72,1.37,-1.05 (inactive),-0.527,-0.256,1.52,0.257 (inactive),-0.194 (inactive),0.217 (inactive),3.29,0.299 (inactive),-0.188,-0.104,0.518,-0.312
CN(C)CCCC[C@@H]1NC(=O)[C@H]2C[C@@H](C(=O)NCCCCCCNC(=O)CS)[C@@H](c3cccc(OCCO)c3)N2C1=O,0.272,0.447,-0.135,-0.217,-0.486,0.891,0.334,0.47 (inactive),-0.346,0.411,-0.174,-0.522 (inactive),-0.221 (inactive),-0.195 (inactive),0.935,-0.12 (inactive),0.0141,-0.0227,-0.289,-0.146
CO[C@H]1O[C@H](CO)[C@@H](OC(=O)CCc2ccccc2)[C@@H]2OC(=O)[C@@H](Cc3ccc4ccccc4c3)C/C=C/C[C@H](Cc3ccc4ccccc4c3)C(=O)O[C@@H]12,-0.129,0.693,-0.179,-0.0304,-0.641,0.617,-0.127,-1.72 (inactive),-0.354,-0.0994,0.505,-2.4 (inactive),-2.22 (inactive),11.7 (active),0.784,0.149 (inactive),-0.138,-0.701,-1.26,-0.206
C=C(C(=O)CC[C@@H](OC(=O)c1ccccc1-c1ccccc1C(=O)O)c1ccc(OCCO)cc1)C(C)C,-0.49,0.235,0.0129,1.11,0.52,0.551,0.512,2.12 (inactive),0.136,0.245,1.55,-0.694 (inactive),-1.26 (inactive),-1.3 (inactive),1.25,0.416 (inactive),0.0028,1.35,1.15,-0.0755
CCCCC(=C=CC[C@@H](O)c1ccc(OCCO)cc1)CCO,-0.171,0.532,-0.087,0.558,-0.051,1.65,0.922,-0.58 (inactive),0.0121,0.176,0.571,-0.026 (inactive),-1.56 (inactive),-1.06 (inactive),1.6,0.639 (inactive),-0.135,0.424,-0.0085,-0.333
CN1C(=O)C2CC=C(C3=CCO[C@@H]3[C@H]3CCCN3S(=O)(=O)c3ccccc3[N+](=O)[O-])CC2C1=O (stereo not given in full),0.895,-0.216,-0.166,0.114,-0.456,0.789,-0.132,-0.869 (inactive),0.0699,0.0373,0.0659,-0.0649 (inactive),-0.706 (inactive),-0.0153 (inactive),0.283,-0.66 (inactive),-0.203,-0.194,0.01,-0.171
CCCC=C(CCC)[C@@H](NC(=O)c1ccc(C(=O)OC)cc1)c1ccc(C(=O)OC)cc1,0.0362,-0.312,0.355,-0.327,0.423,0.203,-0.166,1.24 (inactive),0.484,2.54,0.0599,0.57 (inactive),0.311 (inactive),0.182 (inactive),2.85,-1.29 (inactive),0.177,0.294,0.251,0.0173
COC(=O)[C@@]1(Cc2ccc(F)cc2)[C@H]2c3cc(C(=O)N4CCCC4)n(CCc4c[nH]c5cc(F)ccc45)c3C[C@H]2CN1C(=O)c1ccccc1,0.198,0.197,0.289,0.634,1.68,2.01,1.35,0.53 (inactive),1.69,0.281,0.765,0.0277 (inactive),1.24 (inactive),1.94 (inactive),3.39,-0.167 (inactive),0.605,0.344,1.02,0.756
CCOC(=O)C1=CC[C@@H](c2ccccc2)N(S(=O)(=O)c2ccc(C)cc2)[C@@H]1C#N,-0.182,-0.0258,0.0056,0.388,1.25,1.11,1.05,-0.823 (inactive),0.158,0.0505,0.712,-0.671 (inactive),-2.08 (inactive),0.529 (inactive),2.69,0.405 (inactive),0.0979,-0.59,0.749,-0.013
Cc1c(NC(=O)/C(C#N)=C/C=C/c2ccc([N+](=O)[O-])cc2)c(=O)n(-c2ccccc2)n1C,-0.309,0.129,-0.0718,0.906,1.63,1.65,1.25,3.34 (inactive),0.854,-0.0867,1.49,0.437 (inactive),-0.914 (inactive),0.0795 (inactive),3.17,-1.46 (inactive),-0.022,0.305,1.04,0.0506
